# Measurements as given in PubChem BioAssay (EPA / NIEHS).
# Inconclusive results are not listed. The source made the active and inactive calls. The calls were made as follows: active = hit-call score of the fitted dose curve at least 0.9, where 1 is the maximum; inconclusive = response in the unintended direction; inactive = score below 0.9.
# What was measured:
# [1] = target: human Elastase, ELANE (gene 1991) (UniProt P08246); test: NVS_ENZ_hElastase: NovaScreen (NVS) Enzymatic Assay for human Elastase (AID 2283153)
# Procedure, shortened: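 Concentration-response to 50 uM max, run singly for chemicals passing a threshold (e.g., 30% inhibition) in a duplicate 25 uM single-point screen. Neutrophil-derived human elastase, absorbance read-out of enzyme activity at 1.5 h; DMSO baseline.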
# [2] = target: Histone deacetylase 3 (Homo sapiens) (UniProt O15379); test: NVS_ENZ_hHDAC3: NovaScreen (NVS) Enzymatic Assay for human Histone Deacetylase 3 (HDAC3) (AID 2283163)
# Procedure, shortened: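 Cell-free enzyme format: loss of fluorescent product after mobility-shift separation, 1 h incubation, recombinant human HDAC3. Single 25 uM duplicate screen first, then concentration series to a 50 uM top for hits; DMSO as baseline.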
# [3] = target: Protein deacetylase HDAC6 (Homo sapiens) (UniProt Q9UBN7); test: NVS_ENZ_hHDAC6: NovaScreen (NVS) Enzymatic Assay for human Histone Deacetylase 6 (HDAC6) (AID 2283164)
# Experimental: (§1) NVS_ENZ_hHDAC6 is a biochemical, single-readout assay that uses extracted gene-proteins in a cell-free assay. Measurements were taken 1 hour after chemical dosing in a 384-well plate.NVS_ENZ_hHDAC6 is one of one assay component(s) measured or calculated from the NVS_ENZ_hHDAC6 assay. It is designed to make measurements of enzyme activity, a form of enzyme reporter, as detected with fluorescence intensity signals by Fluorescence and electrophoretic mobility shift technology.Data from the assay component NVS_ENZ_hHDAC6 was analyzed into 1 assay endpoint. This assay endpoint, NVS_ENZ_hHDAC6, was analyzed in the positive analysis fitting direction relative to DMSO as the negative control and baseline of activity. Using a type of enzyme reporter, loss-of-signal activity can be used to understand changes in the enzymatic activity as they relate to the gene HDAC6. Furthermore, this assay endpoint can be referred to as a primary readout, because this assay has produced multiple assay endpoints where this one serves a enzymatic activity function. To generalize the intended target to other relatable targets, this assay endpoint is annotated to the hydrolase intended target family, where the subfamily is histone deacetylase.
# (§2) Binding assays used specific radioligands (tritiated, iodinated) with non-radioactive competitive displacement ligands in agonist or antagonist protocols (as indicated) and various reference compounds and inhibitors to titrate specific binding to receptors and transporters. Most enzyme assays (CYPs, kinases, phosphatases, proteases, HDACs) used recombinant protein and specific substrates (fluorescence mostly, some colorimetric and radioactive) and inhibitors, followed by a biochemical separation of substrate and product. All assays for the biochemical HTS were initially run in duplicate at a single concentration (10 uM for CYP450 assays and 25 uM for all others). Assay-chemical combinations meeting a pre-defined threshold (e.g., 30% inhibition and other criteria defined below) were then run in singleton concentration-response format with maximum concentration of 20 uM for CYPs and 50 uM for all others. Each assay was run with positive and negative controls, and concurrent controls on every plate. The follow-up (secondary) screen tested active chemical-pairs in concentration series, as well as a few additional assays not tested in the primary screen, some selected negative inactives, and several cases re-run in the concentration series for confirmatory purposes.
# [4] = target: human Esterase Plasma (ES), BCHE (gene 590) (UniProt P06276); test: NVS_ENZ_hES: NovaScreen (NVS) Enzymatic Assay for human Esterase Plasma (ES) (AID 2283157)
# Experimental: NVS_ENZ_hES is a biochemical, single-readout assay that uses extracted gene-proteins from Human plasma in a cell-free assay. Measurements were taken 0.25 hour after chemical dosing in a 96-well plate.NVS_ENZ_hES is one of one assay component(s) measured or calculated from the NVS_ENZ_hES assay. It is designed to make measurements of enzyme activity, a form of enzyme reporter, as detected with absorbance signals by Colorimetric technology.Data from the assay component NVS_ENZ_hES was analyzed into 1 assay endpoint. This assay endpoint, NVS_ENZ_hES, was analyzed in the positive analysis fitting direction relative to DMSO as the negative control and baseline of activity. Using a type of enzyme reporter, loss-of-signal activity can be used to understand changes in the enzymatic activity as they relate to the gene BCHE. Furthermore, this assay endpoint can be referred to as a primary readout, because this assay has produced multiple assay endpoints where this one serves a enzymatic activity function. To generalize the intended target to other relatable targets, this assay endpoint is annotated to the esterase intended target family, where the subfamily is pseudocholinesterase.
# as §2
# [5] = target: human Ephrin type-A Receptor 2 (EphA2), EPHA2 (gene 1969) (UniProt P29317); test: NVS_ENZ_hEphA2: NovaScreen (NVS) Enzymatic Assay for human Ephrin type-A Receptor 2 (EphA2) (AID 2283155)
# Experimental: as §1, with “NVS_ENZ_hEphA2” for “NVS_ENZ_hHDAC6”, “plate.NVS_ENZ_hEphA2” for “plate.NVS_ENZ_hHDAC6”, “NVS_ENZ_hEphA2,” for “NVS_ENZ_hHDAC6,”, “EPHA2.” for “HDAC6.”, “kinase” for “hydrolase”, “receptor tyrosine kinase. […]” for “histone deacetylase.”
# [6] = target: human Ephrin type-A Receptor 1 (EphA1), EPHA1 (gene 2041) (UniProt P21709); test: NVS_ENZ_hEphA1: NovaScreen (NVS) Enzymatic Assay for human Ephrin type-A Receptor 1 (EphA1) (AID 2283158);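 also: activity is signal loss versus DMSO meaning EphA1 kinase inhibition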
# Procedure, shortened: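 Cell-free kinase activity with recombinant protein, 1 hour after dosing; product separated by electrophoretic mobility shift, fluorescence read. Primary screen at 25 uM in duplicate; hits run as concentration-response up to 50 uM, relative to DMSO.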
# [7] = target: human Dual Specificity Protein Phosphatase 3 (DUSP3), DUSP3 (gene 1845) (UniProt P51452); test: NVS_ENZ_hDUSP3: NovaScreen (NVS) Enzymatic Assay for human Dual Specificity Protein Phosphatase 3 (DUSP3) (AID 2283152);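 also: phosphatase activity of recombinant human DUSP3 on a fluorogenic substrate without cells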
# Procedure, shortened: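 Cell-free fluorescence-intensity enzyme activity assay with recombinant protein and substrate; loss of signal fitted relative to DMSO baseline. Primary screen in duplicate at 25 uM, actives then run in concentration series; measured 0 h after dosing.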
# [8] = target: human Ephrin type-B Receptor 2 (EphB2), EPHB2 (gene 2048) (UniProt P29323); test: NVS_ENZ_hEphB2: NovaScreen (NVS) Enzymatic Assay for human Ephrin type-B Receptor 2 (EphB2) (AID 2283156)
# Procedure, shortened: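 Compounds were first tested in duplicate at 25 uM, with hits rerun singly in concentration series up to 50 uM. Enzyme activity on fluorescent substrate was read at 1 h by mobility-shift separation, scored as signal loss relative to DMSO.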
# [9] = target: human FYN Proto-Oncogene, Src family Tyrosine Kinase (Fyn), FYN (gene 2534) (UniProt P06241); test: NVS_ENZ_hFyn: NovaScreen (NVS) Enzymatic Assay for human FYN Proto-Oncogene, Src family Tyrosine Kinase (Fyn) (AID 2283161)
# Procedure, shortened: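 Cell-free kinase activity read by fluorescence after mobility-shift separation of substrate and product, 1 h post-dose. Initial single concentration 25 uM in duplicate, then concentration-response follow-up; DMSO baseline.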
# [10] = target: human Ephrin type-B Receptor 1 (EphB1), EPHB1 (gene 2047) (UniProt P54762); test: NVS_ENZ_hEphB1: NovaScreen (NVS) Enzymatic Assay for human Ephrin type-B Receptor 1 (EphB1) (AID 2283154)
# Procedure, shortened: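 Recombinant EphB1 activity read by fluorescence after mobility-shift separation of product from substrate, 1 h post-dosing. Compounds screened in duplicate at 25 uM; inhibition scored as signal loss relative to DMSO.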
# Chain of human Ephrin type-A Receptor 1 (EphA1), EPHA1 (gene 2041) (P21709 whole entry, looked up): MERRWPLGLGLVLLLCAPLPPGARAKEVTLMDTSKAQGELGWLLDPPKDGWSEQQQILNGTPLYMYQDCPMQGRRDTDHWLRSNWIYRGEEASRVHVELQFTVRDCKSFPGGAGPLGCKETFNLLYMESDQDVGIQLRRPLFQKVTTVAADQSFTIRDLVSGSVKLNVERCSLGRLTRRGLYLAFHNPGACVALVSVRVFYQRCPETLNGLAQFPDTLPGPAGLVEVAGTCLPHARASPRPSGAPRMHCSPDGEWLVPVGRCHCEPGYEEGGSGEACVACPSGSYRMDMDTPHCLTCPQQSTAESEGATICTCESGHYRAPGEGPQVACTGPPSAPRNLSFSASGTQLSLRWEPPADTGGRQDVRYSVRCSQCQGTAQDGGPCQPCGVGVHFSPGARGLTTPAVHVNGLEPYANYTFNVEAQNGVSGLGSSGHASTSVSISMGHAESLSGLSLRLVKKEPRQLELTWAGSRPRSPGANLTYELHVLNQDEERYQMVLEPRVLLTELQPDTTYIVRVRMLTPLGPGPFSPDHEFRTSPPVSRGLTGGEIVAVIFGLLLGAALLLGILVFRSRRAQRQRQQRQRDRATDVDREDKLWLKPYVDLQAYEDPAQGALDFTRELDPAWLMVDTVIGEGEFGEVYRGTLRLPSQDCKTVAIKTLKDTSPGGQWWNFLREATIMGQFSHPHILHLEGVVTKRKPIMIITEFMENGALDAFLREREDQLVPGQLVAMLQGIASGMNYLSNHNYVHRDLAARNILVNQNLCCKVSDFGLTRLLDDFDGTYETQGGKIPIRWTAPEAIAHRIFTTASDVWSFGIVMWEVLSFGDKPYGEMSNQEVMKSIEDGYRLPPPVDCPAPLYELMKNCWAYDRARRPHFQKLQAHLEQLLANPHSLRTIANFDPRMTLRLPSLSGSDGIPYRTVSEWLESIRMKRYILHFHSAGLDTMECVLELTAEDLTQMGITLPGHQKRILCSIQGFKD
# Chain of human Dual Specificity Protein Phosphatase 3 (DUSP3), DUSP3 (gene 1845) (P51452 whole entry, looked up): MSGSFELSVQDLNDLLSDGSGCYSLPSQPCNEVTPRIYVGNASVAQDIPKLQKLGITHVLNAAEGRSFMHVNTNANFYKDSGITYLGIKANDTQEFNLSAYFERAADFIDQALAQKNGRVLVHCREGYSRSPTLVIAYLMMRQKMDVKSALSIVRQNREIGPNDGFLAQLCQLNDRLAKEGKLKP
# Chain of Histone deacetylase 3 (Homo sapiens) (O15379 whole entry, looked up): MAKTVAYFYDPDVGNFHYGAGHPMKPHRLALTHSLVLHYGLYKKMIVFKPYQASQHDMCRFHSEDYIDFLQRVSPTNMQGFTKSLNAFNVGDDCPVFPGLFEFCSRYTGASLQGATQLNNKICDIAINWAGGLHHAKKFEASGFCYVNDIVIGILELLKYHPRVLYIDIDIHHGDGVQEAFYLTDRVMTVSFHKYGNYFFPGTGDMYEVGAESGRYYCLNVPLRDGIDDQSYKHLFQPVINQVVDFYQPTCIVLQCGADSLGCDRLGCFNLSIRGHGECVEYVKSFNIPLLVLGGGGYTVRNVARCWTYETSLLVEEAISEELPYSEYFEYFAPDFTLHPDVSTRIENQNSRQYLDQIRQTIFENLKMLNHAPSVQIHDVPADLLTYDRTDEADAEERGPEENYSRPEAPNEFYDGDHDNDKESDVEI
# Chain of Protein deacetylase HDAC6 (Homo sapiens) (Q9UBN7 whole entry, looked up): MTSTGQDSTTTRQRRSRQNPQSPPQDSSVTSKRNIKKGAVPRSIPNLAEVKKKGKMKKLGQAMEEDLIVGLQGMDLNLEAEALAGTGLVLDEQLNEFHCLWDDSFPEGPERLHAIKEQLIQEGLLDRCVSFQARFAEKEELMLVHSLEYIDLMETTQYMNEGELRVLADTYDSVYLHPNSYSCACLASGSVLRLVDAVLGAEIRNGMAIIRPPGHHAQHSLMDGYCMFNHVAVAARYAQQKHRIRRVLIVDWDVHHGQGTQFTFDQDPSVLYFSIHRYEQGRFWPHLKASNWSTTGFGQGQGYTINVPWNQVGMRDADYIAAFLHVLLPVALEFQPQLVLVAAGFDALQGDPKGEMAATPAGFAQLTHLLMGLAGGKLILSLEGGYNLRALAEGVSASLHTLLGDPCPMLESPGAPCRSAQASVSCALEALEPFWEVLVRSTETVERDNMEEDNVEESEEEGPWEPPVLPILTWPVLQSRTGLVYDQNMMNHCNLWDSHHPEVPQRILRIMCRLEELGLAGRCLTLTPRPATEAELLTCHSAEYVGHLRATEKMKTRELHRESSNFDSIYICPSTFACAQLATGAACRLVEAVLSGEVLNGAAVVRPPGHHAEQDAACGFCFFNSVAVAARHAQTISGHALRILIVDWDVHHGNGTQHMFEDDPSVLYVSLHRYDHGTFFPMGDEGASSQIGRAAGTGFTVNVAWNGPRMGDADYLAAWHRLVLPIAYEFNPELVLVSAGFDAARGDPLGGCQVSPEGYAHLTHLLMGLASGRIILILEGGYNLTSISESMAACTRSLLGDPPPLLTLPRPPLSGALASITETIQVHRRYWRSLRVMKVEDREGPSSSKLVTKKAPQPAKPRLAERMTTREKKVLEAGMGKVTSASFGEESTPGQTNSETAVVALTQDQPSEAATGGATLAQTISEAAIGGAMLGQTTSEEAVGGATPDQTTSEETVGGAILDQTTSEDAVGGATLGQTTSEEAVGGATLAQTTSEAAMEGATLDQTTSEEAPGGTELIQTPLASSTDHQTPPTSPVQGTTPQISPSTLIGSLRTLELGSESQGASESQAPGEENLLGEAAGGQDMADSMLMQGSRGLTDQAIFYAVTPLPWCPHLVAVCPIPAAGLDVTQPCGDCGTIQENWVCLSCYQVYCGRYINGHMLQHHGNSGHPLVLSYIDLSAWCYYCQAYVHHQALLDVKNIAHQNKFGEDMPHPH
# Chain of human Esterase Plasma (ES), BCHE (gene 590) (P06276 whole entry, looked up): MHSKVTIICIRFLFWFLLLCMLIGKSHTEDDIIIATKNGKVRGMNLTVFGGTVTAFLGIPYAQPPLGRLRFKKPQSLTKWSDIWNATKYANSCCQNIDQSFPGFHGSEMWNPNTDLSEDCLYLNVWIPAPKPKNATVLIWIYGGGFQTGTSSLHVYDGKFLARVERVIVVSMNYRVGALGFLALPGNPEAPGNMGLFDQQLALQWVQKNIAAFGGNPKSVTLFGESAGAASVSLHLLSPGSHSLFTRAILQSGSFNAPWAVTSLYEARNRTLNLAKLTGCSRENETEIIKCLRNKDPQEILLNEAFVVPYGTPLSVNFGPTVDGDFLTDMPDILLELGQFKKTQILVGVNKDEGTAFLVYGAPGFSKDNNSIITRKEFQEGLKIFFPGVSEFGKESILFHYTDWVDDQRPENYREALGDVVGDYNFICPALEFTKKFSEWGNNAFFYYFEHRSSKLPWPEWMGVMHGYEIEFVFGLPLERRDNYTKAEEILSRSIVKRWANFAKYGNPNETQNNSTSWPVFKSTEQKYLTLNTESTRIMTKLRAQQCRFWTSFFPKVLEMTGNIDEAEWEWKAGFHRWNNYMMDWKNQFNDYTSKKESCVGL
# Chain of human FYN Proto-Oncogene, Src family Tyrosine Kinase (Fyn), FYN (gene 2534) (P06241 whole entry, looked up): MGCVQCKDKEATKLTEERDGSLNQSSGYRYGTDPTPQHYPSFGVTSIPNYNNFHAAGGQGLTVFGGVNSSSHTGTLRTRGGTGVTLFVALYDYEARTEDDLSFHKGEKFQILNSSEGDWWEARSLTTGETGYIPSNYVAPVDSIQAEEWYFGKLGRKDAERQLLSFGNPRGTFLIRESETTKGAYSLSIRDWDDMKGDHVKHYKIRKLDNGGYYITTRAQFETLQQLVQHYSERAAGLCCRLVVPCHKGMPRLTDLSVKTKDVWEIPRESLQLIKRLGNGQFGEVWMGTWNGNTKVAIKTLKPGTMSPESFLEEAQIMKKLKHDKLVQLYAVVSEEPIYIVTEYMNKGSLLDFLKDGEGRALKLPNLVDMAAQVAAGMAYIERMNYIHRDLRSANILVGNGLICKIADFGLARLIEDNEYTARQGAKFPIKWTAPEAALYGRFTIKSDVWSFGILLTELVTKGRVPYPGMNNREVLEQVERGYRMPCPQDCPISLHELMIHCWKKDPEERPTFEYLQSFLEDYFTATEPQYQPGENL
# Chain of human Ephrin type-B Receptor 1 (EphB1), EPHB1 (gene 2047) (P54762 whole entry, looked up): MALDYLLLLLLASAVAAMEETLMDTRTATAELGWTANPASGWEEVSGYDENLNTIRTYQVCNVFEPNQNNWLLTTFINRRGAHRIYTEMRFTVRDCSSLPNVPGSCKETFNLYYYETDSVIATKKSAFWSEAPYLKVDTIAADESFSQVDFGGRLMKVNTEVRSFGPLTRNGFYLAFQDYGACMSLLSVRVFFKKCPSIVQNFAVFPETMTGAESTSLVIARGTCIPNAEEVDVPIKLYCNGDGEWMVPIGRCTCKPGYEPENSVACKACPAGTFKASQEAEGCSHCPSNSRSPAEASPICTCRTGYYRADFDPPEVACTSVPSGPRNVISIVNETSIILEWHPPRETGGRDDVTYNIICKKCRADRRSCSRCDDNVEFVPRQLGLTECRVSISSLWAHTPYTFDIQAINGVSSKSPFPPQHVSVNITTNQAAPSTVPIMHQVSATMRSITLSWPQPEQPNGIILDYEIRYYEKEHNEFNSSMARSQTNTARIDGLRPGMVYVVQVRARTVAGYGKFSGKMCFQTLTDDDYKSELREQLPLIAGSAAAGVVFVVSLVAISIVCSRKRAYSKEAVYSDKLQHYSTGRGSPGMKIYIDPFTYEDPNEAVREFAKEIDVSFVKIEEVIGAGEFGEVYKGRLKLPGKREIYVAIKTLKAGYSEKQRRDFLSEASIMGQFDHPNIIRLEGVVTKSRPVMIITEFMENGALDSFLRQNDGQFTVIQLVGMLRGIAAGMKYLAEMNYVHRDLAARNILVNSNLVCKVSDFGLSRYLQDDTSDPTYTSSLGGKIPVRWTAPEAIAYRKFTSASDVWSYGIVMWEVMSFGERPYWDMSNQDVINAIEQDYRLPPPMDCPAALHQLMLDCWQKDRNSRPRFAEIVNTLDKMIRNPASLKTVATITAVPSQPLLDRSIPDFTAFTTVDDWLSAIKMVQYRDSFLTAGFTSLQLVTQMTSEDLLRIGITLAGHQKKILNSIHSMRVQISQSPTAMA
smiles,measurement,setting,value
NS(=O)(=O)C(F)(F)C(F)(F)C(F)(F)C(F)(F)C(F)(F)C(F)(F)C(F)(F)C(F)(F)F,outcome,[1],inactive
c1cc2ccc3cccc4ccc(c1)c2c34,outcome,[2],inactive
same,outcome,[3],inactive
CCCN(CCC)N=O,outcome,[4],inactive
O=S(=O)(O)C(F)(F)C(F)(F)C(F)(F)C(F)(F)C(F)(F)C(F)(F)F,outcome,[3],inactive
O=C(NC(=O)c1c(F)cccc1F)Nc1cc(Cl)c(OC(F)(F)C(F)F)c(Cl)c1,outcome,[5],inactive
same,outcome,[6],inactive
ClC1=C(Cl)[C@]2(Cl)[C@@H]3[C@@H]4C[C@@H]([C@H]5O[C@@H]45)[C@@H]3[C@@]1(Cl)C2(Cl)Cl,AC50,[7],46.6 µM (active)
same,AC50,[1],37.5 µM (active)
Oc1ccc(C(c2ccc(O)cc2)(C(F)(F)F)C(F)(F)F)cc1,outcome,[8],inactive
same,outcome,[9],inactive
O=C(N[C@H]1CN2CCC1CC2)c1cc2ccoc2cn1,outcome,[4],inactive
O=C(O)C(F)(F)C(F)(F)C(F)(F)C(F)(F)C(F)(F)F,outcome,[2],inactive
CN(C)c1nc(=O)n(C2CCCCC2)c(=O)n1C,outcome,[10],inactive
Nn1cnnc1,outcome,[2],inactive
O=C(O)C(F)(F)C(F)(F)C(F)(F)C(F)(F)C(F)(F)C(F)(F)C(F)(F)C(F)(F)C(F)(F)F,AC50,[7],13 µM (active)
CCOCCOC(C)=O,outcome,[3],inactive
CCCCCCCCCc1ccc(O)cc1,AC50,[7],13.2 µM (active)
same,outcome,[6],inactive
O=C(O)C(F)(F)C(F)(F)C(F)(F)C(F)(F)C(F)(F)C(F)(F)C(F)(F)C(F)(F)F,outcome,[6],inactive
same,outcome,[9],inactive
Cc1ccccc1CO[C@@H]1C[C@@]2(C(C)C)CC[C@]1(C)O2,outcome,[10],inactive
same,AC50,[4],9.07 µM (active)
CCCCCCCCCC[N+](C)(C)CCCCCCCCCC,AC50,[7],26.3 µM (active)
same,AC50,[4],25 µM (active)
same,AC50,[6],19.7 µM (active)
CC1=C2C[C@H]3[C@@H](CC=C4C[C@@H](O)CC[C@@]43C)[C@@H]2CC[C@]12O[C@@H]1C[C@H](C)CN[C@H]1[C@H]2C,AC50,[4],12.5 µM (active)
same,outcome,[6],inactive
same,outcome,[9],inactive
same,outcome,[2],inactive
same,outcome,[3],inactive
CCCCCCCCOC(=O)c1ccccc1C(=O)OCCCCCCCC,outcome,[7],inactive
Cc1cccc([N+](=O)[O-])c1,outcome,[6],inactive
CCOP(=S)(OCC)SCSC(C)(C)C,outcome,[2],inactive
